Compounds with a hit are over-represented: about 2% of the library has one in this group of screens.
TAG inh: inhibitors of triacylglycerol accumulation, primary screen, cell-based, uHTS, fluorescence, H9c2; H9c2 cells, Nile Red lipid (TAG) fluorescence; cells loaded with 200 µM oleic acid; inhibition, % at 12.5 µM; 230,000 tested, 0.66% active;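 active = pattern-corrected inhibition of lipid staining of at least 50% with the nuclear-stain viability signal not falling by more than 50%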
Kir21 block: inhibitors of mouse Kir2.1 inward-rectifier potassium channel; 310,000 tested, 0.85% active; Inward rectifier potassium channel 2 (Mus musculus), P35561; HEK293-Kir2.1, FluxOR thallium flux fluorescence; hits give low values; B-score at 10 µM; AID 1672, 2009;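 active = fluorescence ratio B-score at or below minus 3 SD of library scores, with starting-brightness B-score within 2 SD, cut at about -4.2 in these data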;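 note: channel flux triggered by added potassium and thallium sulfate stimulus; B-score of peak minus minimum fluorescence over baseline after thallium stimulus; more negative B-score means stronger Kir2.1 block with less thallium influx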
CHT allo act: CHT positive allosteric modulators, primary screen, cell-based, membrane potential dye, choline EC20. B-score at 10 µM. High affinity choline transporter 1 (Homo sapiens), Q9GZV3. 310,000 tested, 0.49% active. AID 488977, 2010. CHT-expressing cells; hits give high values; LV-AA mutant CHT in HEK293 cells;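 active = initial fluorescence not abnormally high and integrated response B-score, plate-corrected, over 3 SD above library mean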
Target sequence (Q9GZV3 whole entry, looked up): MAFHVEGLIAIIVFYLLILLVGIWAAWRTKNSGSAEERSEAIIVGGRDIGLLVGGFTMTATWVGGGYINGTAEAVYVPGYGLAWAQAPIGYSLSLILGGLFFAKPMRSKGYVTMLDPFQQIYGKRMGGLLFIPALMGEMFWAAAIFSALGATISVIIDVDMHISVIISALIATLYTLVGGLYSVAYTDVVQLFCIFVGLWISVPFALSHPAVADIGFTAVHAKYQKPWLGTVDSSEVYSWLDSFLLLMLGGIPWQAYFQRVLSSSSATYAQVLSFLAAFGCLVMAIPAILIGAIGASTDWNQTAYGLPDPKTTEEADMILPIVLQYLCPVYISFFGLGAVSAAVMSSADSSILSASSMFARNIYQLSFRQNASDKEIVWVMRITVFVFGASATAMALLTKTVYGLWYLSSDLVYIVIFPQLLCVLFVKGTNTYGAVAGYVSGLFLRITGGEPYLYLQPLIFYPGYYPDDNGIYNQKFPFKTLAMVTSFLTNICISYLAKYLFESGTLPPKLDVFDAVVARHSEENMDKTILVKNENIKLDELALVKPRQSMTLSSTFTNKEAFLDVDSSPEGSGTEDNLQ
CHT block: inhibitors of human choline transporter CHT; 310,000 tested, 0.86% active; High affinity choline transporter 1 (Homo sapiens), Q9GZV3; AID 488975, 2010; B-score at 10 µM; CHT-expressing cells, membrane potential dye, choline response; hits give low values;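 active = B-score over 3 SD under the library average, and starting fluorescence ratio not unusually high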;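 note: choline stimulus applied at its EC90 after an EC20 pre-addition; B-score computed on integrated fluorescence ratio after choline addition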
Each line names hits and unclear results; the compound was inactive in the other large screens; ! = not active in a repeat.

O=S(=O)(c1ccc(F)c(F)c1)N1CCCc2ccccc21	Kir21 block -5.4 (no result: TAG inh)
O=C(CSC1=NNC(c2ccccn2)S1)Nc1ccc(C(F)(F)F)cc1 (stereo unspecified)	none
CNCCNC[C@H](Cc1cccc2ccccc12)NCCc1ccccc1	none (no result: Kir21 block, CHT allo act, CHT block)
c1cncc(C2Nc3ccccc3-c3nc4ccccc4n32)c1 (stereo unspecified)	none (no result: TAG inh)
COc1ccc(CC(N)c2csc(NC(=O)c3cc(C(C)(C)C)nn3Cc3ccccc3)n2)cc1 (stereo unspecified)	TAG inh 112 (no result: Kir21 block, CHT allo act, CHT block)
CCN(CC)CCNC(=O)c1ccc2c(c1NCCO)C(=O)c1ccccc1C2=O	none
Cc1cc(N2CCCC2)nc2ccc(NC(=S)NCCCN3CCC(C)CC3)cc12	CHT block -7.9
C(=C\c1ccccc1)/CSc1nnc(-c2ccccc2)n1Cc1ccco1	Kir21 block -5.4 (no result: TAG inh)
CC(=O)c1ccc(OC(=O)C(CCS(C)(=O)=O)N2C(=O)c3ccccc3C2=O)cc1 (stereo unspecified)	none (no result: TAG inh)
COCCN=C1N[C@@H](c2ccc(Br)cc2)C(C(=O)OC)=C(C)N1Cc1ccccc1	Kir21 block -6.8
O=C(CCC1CCN(C(=O)C2CC=CCC2)CC1)Nc1ccccc1 (stereo unspecified)	none (no result: Kir21 block, CHT allo act, CHT block)
CCOC(=O)C1CCCN(c2c(NCCc3ccc(Cl)cc3)c(=O)c2=O)C1 (stereo unspecified)	none
COc1ccc(C(=O)NCc2nnc(SCC(=O)NC3CCCC3)o2)cc1	none (no result: TAG inh)
COC(=O)C1=C(C)N(CC2CC2)C(=NCc2cccc(Cl)c2)N[C@H]1c1ccccc1	Kir21 block -4.6
N#CC(C#N)=C1C=CC=CN1/C(=C\c1ccccc1)C(=O)c1cccs1	Kir21 block -5
O=C(COC(=O)c1ccc(S(=O)(=O)N2CCCC2)cc1)NCc1ccco1	none
CCCC(C)NCC(=O)Nc1ccccc1-c1ccccc1 (stereo unspecified)	Kir21 block -4.5
c1ccc(COc2ccc(CNCc3cccs3)cc2)cc1	Kir21 block -13 (no result: TAG inh)
CN(C)c1ncnc2c1nnn2C1OC(CO)C(O)C1O (stereo unspecified)	none (no result: Kir21 block, CHT allo act, CHT block)
O=C(Nc1cc2c(cc1Br)OCCCO2)c1ccccc1	none (no result: TAG inh)
c1ccc(CCn2cccc2)nc1	none (no result: Kir21 block, CHT allo act, CHT block)
Cc1c(Cc2ccccc2)c(=O)oc2cc(OCC(=O)N3CCC(C(=O)O)CC3)ccc12	none (no result: TAG inh)
CC(C)C[C@H]1CN=C(Nc2ccccc2)N1CCCC1CCCC1	Kir21 block -4.6
COc1cc2c(cc1Cl)/C(=C\CCN(C)C)c1ccccc1S2	Kir21 block -11 (no result: TAG inh)
CCOC(=O)C1CCCN(C(=O)c2ccccc2OC(F)(F)F)CC1 (stereo unspecified)	none (no result: Kir21 block, CHT allo act, CHT block)
O=C(CN1CCN(C(C(=O)Nc2ccc(Cl)cc2C(F)(F)F)c2ccccc2)CC1)NC1CC1 (stereo unspecified)	none (no result: Kir21 block, CHT allo act, CHT block)
O=S(=O)(c1ccc(Br)cc1)N1CCCc2ccccc21	Kir21 block -4.9
COc1ccc(NC(=O)CSc2c3c(nc4ccccc24)CCC3)c(OC)c1	Kir21 block -10 (no result: TAG inh)
CCOC(=O)c1c(NC(=O)CCNCc2ccco2)sc2c1CCC2	Kir21 block -17 (no result: TAG inh)
COc1cc(/C=N/NC(=O)CN2CCCCC2)ccc1OCc1ccc(Br)cc1	Kir21 block -6.6
c1ccc(C[C@H]2CN=C(Nc3ccccc3)N2CC2CCCCCC2)cc1	none (no result: Kir21 block, CHT allo act, CHT block)
CN(C)CC(CCC(CN(C)C)C(O)(c1ccccc1)c1ccccc1)C(O)(c1ccccc1)c1ccccc1 (stereo unspecified)	Kir21 block -5.6 (no result: TAG inh, CHT allo act, CHT block)
O=C(CCCN1C(=O)/C(=C/c2ccc(F)cc2)SC1=S)NCCCn1ccnc1	Kir21 block -4.7 (no result: TAG inh)
CCN1CCN(c2c(Cl)cccc2NC(=O)c2cccs2)CC1	none
O=C(COC(=O)c1c[nH]c2ccccc12)Nc1cccc(F)c1	none (no result: Kir21 block, CHT allo act, CHT block)
CCOc1ccccc1NC(=O)CSc1nc2c(c(=O)n1C)SC(C)C2 (stereo unspecified)	Kir21 block -5.5
COCCNC(=O)/C(C#N)=C/c1c(N2CCCCCC2)nc2c(C)cccn2c1=O	none (no result: TAG inh)
C/C(N)=C(/C#N)C(=O)COC(=O)c1ccccc1C(=O)c1ccc(C)cc1	Kir21 block -5.1
CC(N)c1csc(NC(=O)c2cc(C(C)(C)C)nn2Cc2ccccc2)n1 (stereo unspecified)	none (no result: Kir21 block, CHT allo act, CHT block)
Cc1ccccc1CN(C)CC(=O)Nc1ccccc1-c1ccccc1	Kir21 block -5.6 (no result: TAG inh)
O=C(Nc1cccc(C(F)(F)F)c1)C(Sc1cccc[n+]1[O-])c1ccccc1 (stereo unspecified)	none (no result: TAG inh)
CC1=C([N+](=O)[O-])C(c2ccccc2)C2=C(N1)c1ccccc1C2=O (stereo unspecified)	TAG inh 60
CCOC(=O)C1(CCOc2ccccc2)CCN(Cc2cccs2)CC1	Kir21 block -5
CC1CC(C)CN(S(=O)(=O)c2cccc3cccnc23)C1 (stereo unspecified)	Kir21 block -5.2
CCN1CCN(c2c(Cl)cccc2NC(=O)c2ccc([N+](=O)[O-])o2)CC1	CHT allo act 7.1
O=C(O)c1cc(-c2ccc(-c3ccc(F)cc3)o2)nc2ccccc12	none (no result: TAG inh)
CCOC(=O)c1c(NC(=O)c2ccco2)sc2c1CCCCC2	none (no result: TAG inh)
COC(=O)C1=C(C)N(Cc2ccccc2)C(=NCc2cccc(Cl)c2)N[C@H]1c1ccccc1	none (no result: Kir21 block, CHT allo act, CHT block)
CCCCN(C(=O)C1CCCO1)c1c(N)n(CCC)c(=O)[nH]c1=O (stereo unspecified)	none (no result: Kir21 block, CHT allo act, CHT block)
COc1ccc([C@H]2/C=C\CN(C(=O)c3ccc(C)cc3)[C@@H](C)C(=O)N2Cc2ccc(F)cc2)cc1	none
COc1ccccc1/C=C1\SC(=S)N(CCC(=O)NCCCn2ccnc2)C1=O	Kir21 block -4.5 (no result: TAG inh)
O=C(CSc1nnc(-c2cccnc2)n1Cc1ccco1)c1ccc(Br)cc1	Kir21 block -5.9 (no result: TAG inh)
CN(C)CCCn1c(=S)[nH]c2ccccc2c1=O	none
Cc1onc(-c2ccccc2)c1CNC(=O)C1COc2ccccc2O1 (stereo unspecified)	Kir21 block -5.4
CCC(C(=O)Nc1ccccc1-c1ccccc1)c1ccccc1 (stereo unspecified)	Kir21 block -4.9
CC(C)CNC(=O)c1ccc(Cl)c(N)c1	none (no result: TAG inh)
CCOC(=O)c1sc2nc3c(SCC(=O)O)cc(C(=O)c4ccccc4O)cn3c(=O)c2c1C	none
CCCCCCCN1C(Nc2ccccc2)=NC[C@@H]1CC(C)C	Kir21 block -4.9
CCCCNCc1cc(Br)c(OCc2cccs2)c(OC)c1	Kir21 block -12 (no result: TAG inh)
COc1ccc(CCNCc2ccc(OCc3ccccc3)cc2)cc1	Kir21 block -5.4 (no result: TAG inh)
COc1ccc(C(CNC(=O)c2cccc(NS(=O)(=O)c3ccccc3)c2)N2CCCC2)cc1 (stereo unspecified)	none (no result: Kir21 block, CHT allo act, CHT block)
CC(C)(C)NCCOCCOc1ccccc1-c1ccccc1	none (no result: TAG inh)
COc1cc(C(=O)NC(=S)Nc2ccccc2[N+](=O)[O-])cc(OC)c1OC	none
CC(Sc1nnc2ccccn12)C(=O)Nc1ccc2c(c1)OCCO2 (stereo unspecified)	none
COc1ccc(C2=C(CN(C)C)C(c3ccccc3)c3ccccc3O2)cc1 (stereo unspecified)	Kir21 block -5.2!
CCCc1nc2ccccc2n1CCc1ccccc1	Kir21 block -6.3
CN1Cc2c(N3CCOCC3)nc3sc(C(=O)c4ccc(Br)cc4)c(N)c3c2CC1(C)C	TAG inh 68
CC(=O)Nc1ccc(SCC(=O)Nc2ccccc2-c2ccccc2)cc1	Kir21 block -4.3 (no result: TAG inh)
